Only some compounds are listed: those with a hit (about 1.8% of all), similar ones and a draw of the others.
TRPML1 agonist: agonists of human TRPML1 channel | Q9GZU1 | activation, % (test concentration not listed) | actives 0.12% (n = 410,000) | TRPML1-expressing cells, Ca2+ dye fluorescence, FDSS; in the data active = activation above about 50%; inconclusive = mostly about 30% to 49%
Target sequence (Q9GZU1 whole entry, looked up): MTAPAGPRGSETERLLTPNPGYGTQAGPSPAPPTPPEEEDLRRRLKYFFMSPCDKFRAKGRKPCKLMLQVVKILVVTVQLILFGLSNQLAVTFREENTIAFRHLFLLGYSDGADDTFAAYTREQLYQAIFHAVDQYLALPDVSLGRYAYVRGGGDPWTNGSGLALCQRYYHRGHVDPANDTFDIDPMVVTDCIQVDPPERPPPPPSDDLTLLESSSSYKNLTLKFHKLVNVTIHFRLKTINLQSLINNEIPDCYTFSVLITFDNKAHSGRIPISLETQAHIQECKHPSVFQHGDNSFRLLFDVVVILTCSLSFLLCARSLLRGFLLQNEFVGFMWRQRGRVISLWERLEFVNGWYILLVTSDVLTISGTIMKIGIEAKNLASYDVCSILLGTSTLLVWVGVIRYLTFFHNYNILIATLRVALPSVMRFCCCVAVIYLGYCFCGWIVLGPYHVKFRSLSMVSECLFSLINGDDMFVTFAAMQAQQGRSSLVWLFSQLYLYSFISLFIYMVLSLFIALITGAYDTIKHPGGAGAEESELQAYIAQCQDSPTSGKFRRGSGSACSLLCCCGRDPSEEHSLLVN
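In this qHTS format, compounds were pin-transferred onto Ca8-dye-loaded TRPML1-DL cells induced with Tet overnight, and intracellular Ca2+ fluorescence was recorded kinetically for 110 s after a 10 s baseline. A subsequent 4uM final 54-4 (EC80) addition followed by a second 110 s read served as the antagonist phase.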
GLP-1R inv ag: acts as inverse agonist at human GLP-1 receptor. P43220. Potency, µM (series often up to 38.3 µM), most hits filed as inhibitors. HEK293 GLP-1R CRE-luciferase, luminescence, 24 h; GLP-1R form is constitutively active. actives 1.6% (n = 410,000). AID 624417; note: nearly all actives have a fitted effect of over 55% in size
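Luminescence readout: a drop in cAMP-driven luciferase signal flags inverse agonism at a constitutively active GLP-1R stably expressed in HEK293. Compound exposure lasted 24 hr at 37 deg C, 5% CO2.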
GLP-1R agonist: activates the human GLP-1 receptor; Potency, µM (titrated, usually from 45.6 µM), most hits filed as activators; HEK293 GLP-1R CRE-luciferase, luminescence, 4-6 h; cells express a hypersensitive GLP-1R form; P43220; AID 624172; actives 0.007% (n = 380,000)
TRPML1 inh: blocks the human TRPML1 channel | Q9GZU1 | TRPML1-inducible cells, Ca2+ dye fluorescence, FDSS; stronger effect = lower value; inhibition of EC80 agonist-evoked calcium signal | activity change, negative = inhibition, % (test concentration not listed) | actives 0.02% (n = 390,000) | AID 624415; in the data active = activity change below about -50%; inconclusive = between about -30% and that limit;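 note: stimulus is agonist 54-4 at its EC80 concentration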
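Tet-induced TRPML1-DL cells loaded with Ca8 no-wash calcium dye were read kinetically on FDSS. Compound addition was followed by EC80 agonist 54-4 (4 uM final); inhibition was read over 110 s.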
HEK293 tox: cytotoxic in the GLP-1 receptor inverse agonist counter-screen; actives 0.13% (n = 410,000); Potency, µM (doses to about 38.3 µM), usual class: inhibitors; HEK293 cAMP-luciferase reporter cells, luminescence, 24 h;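 note: loss of luciferase light is scored as toxicity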
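Compound-treated cells are incubated 24 hr at 37 deg C under 5% CO2 after a 12 hour attachment period, then luciferase detection reagent is added and luminescence is measured following 12 min at room temperature; lowered signal indicates toxicity.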
A number is an active result; - = inactive; ? = inconclusive; . = no result shown. Unless noted, calls come from the whole dose curve; as a rule, active = well fitted curve in the direction sought with a large enough effect; inconclusive = small, poorly fitted or top-dose-only effect, or another doubt; inactive = no such curve, though single readings can be large; an effect the other way counts as inactive or inconclusive.

SMILES	TRPML1 agonist	GLP-1R inv ag	GLP-1R agonist	TRPML1 inh	HEK293 tox
CCN(CC(=O)NCc1ccc(Cl)cc1)C(=O)COc1ccc(Cl)cc1Br	-	11.2µM	-	-	-
Cc1ccc(CNC(=O)CCc2c(C)c3cc4c(C)coc4cc3oc2=O)cc1	-	-	.	-	-
COc1ccccc1NC(=O)c1cc2cc(Br)ccc2cc1O	-	6.3µM	-	-	-
Cc1cc(-c2ccc(C(C)C)c(S(=O)(=O)N3CCN(c4ccccc4)CC3)c2)on1	-	?	-	-	-
Cc1ccc(C(=O)Nc2ccccc2C(=O)N2CC3(C)CC2CC(C)(C)C3)cc1 (configuration not stated)	-	10µM	-	-	-
COc1ccccc1C(=O)Nc1ccnn1C1CCN(CCCC2CCCC2)CC1	-	?	-	-	?
Cc1cc(C)c(NC(=O)C(C)n2nc(-c3ccc(C)c(C)c3)ccc2=O)c(C)c1 (configuration not stated)	-	-	.	-	-
O=c1cc(-c2ccccc2Cl)oc2c(NS(=O)(=O)c3cc(Cl)cc(Cl)c3O)ccc(O)c12	-	4µM	-	-	?
CCOC(=O)[C@H]1[C@H]2COc3cc(OC)ccc3[C@@H]2N2C(=O)CN(CCc3c[nH]c4ccccc34)C(=O)[C@@]12C	-	-	-	-	-
CCOC(=O)c1c(NC(=O)/C=C/C(=O)O)sc(C)c1-c1ccc(Cl)cc1	-	5.01µM	-	-	?
COc1ccc(NC(=O)C(c2ccccc2)N(C)C(=O)/C=C\c2ccc3c(c2)OCO3)cc1 (configuration not stated)	-	?	.	-	-
Cc1ccc(C2(C)NC(=O)N(CC(=O)Nc3ccc(Cl)c(S(=O)(=O)N4CCCCC4)c3)C2=O)cc1 (configuration not stated)	-	10µM	-	-	-
CO/N=C(/C(=O)N[C@@H]1C(=O)N2C(C(=O)[O-])=C(C[n+]3ccn4ncccc43)CS[C@H]12)c1nsc(N)n1	.	.	-	.	.
Cc1ccc(C(=O)Nc2ccc3ccccc3c2)cc1	-	5µM	-	-	-
CCOC(=O)c1c(NC(=S)N2CCOCC2)sc2c1CCN(C(=O)OCC)C2	-	10µM	-	-	?
C/C(CC(=O)Nc1ccc(C)c(Cl)c1)=N\NC(=O)c1ccncc1	-	10µM	-	-	-
CCOC(=O)C1=C(CN2CCN(c3ccccc3F)CC2)NC(=O)NC1c1ccc(OC)cc1 (configuration not stated)	-	-	.	-	-
CC(C)Cc1nn2c(=O)cc(COC(=O)c3ccc(NC(=O)c4cccs4)cc3)nc2s1	-	-	.	-68	-
CC(C)(C)Cc1c(-c2ccc(Br)cc2)nc2ccc(Cl)cn12	-	?	-	-	-
Cn1ncc(Br)c1C(=O)N1CCCC1	-	-	-	-	-
CN1CCN(c2ccc(-c3cccc(NC(=O)COc4ccccc4)c3)nn2)CC1	-	11µM	-	-	-
Cc1ccc(CNC(=O)c2ccc3c(c2)NC(=O)C(CS(=O)(=O)Cc2ccc(F)cc2)N3)cc1 (configuration not stated)	-	-	.	-	-
O=C(/C=C/c1ccc(OCc2cccc(Cl)c2)cc1)N1CCOCC1	-	6.3µM	-	-	-
COc1ccc(NC(=O)C(=O)c2cc(C)n(-c3ccc(C)cc3)c2C)cc1Cl	?	?	.	-	-
Cc1cccc(-n2ncc(C(=O)NCc3ccccn3)c2C2CCN(C(=O)OC(C)(C)C)CC2)c1	-	-	.	-	-
SMILES	TRPML1 agonist	GLP-1R inv ag	GLP-1R agonist	TRPML1 inh	HEK293 tox
O=C(c1ccc(S(=O)(=O)Nc2cccc(C(F)(F)F)c2)cc1)N1CCN(c2ccccc2O)CC1	-	10µM	-	-	-
C#CCNC(=O)C[C@@H]1C[C@@]2(C(=O)OCC)CCCC=C2N(Cc2ccc3c(c2)OCO3)C1=O	63	-	-	.	-
Cc1ccc(S(=O)(=O)c2ccc(Oc3cccc(C)c3)cc2)cc1	-	10µM	-	-	-
Cc1ccc(C)c(C(=O)COC(=O)c2n[nH]c3ccccc23)c1	-	10µM	-	-	-
O=C1c2cccc3cc([N+](=O)[O-])cc(c23)C(=O)N1CCN1CCCC1	-	4.5µM	-	-	-
CCCCCCC(O)(c1ccccc1)C(CN1CCOCC1)c1ccccc1 (configuration not stated)	.	3.5µM	-	.	?
COc1ccc(NC(=O)c2oc3ccccc3c2NC(=O)Cc2coc3cc(C)ccc23)cc1	-	-	.	-	-
Cc1nc(N2CCN(c3ccccn3)CC2)c2c(C)c(C(=O)Nc3ccc(F)cc3F)sc2n1	-	-	-	-	-
